# Data: the supplement of paper PMC7156485
# Structures can show the parent of a compound that is named as a salt. ± gives the standard deviation of the averaged measurements.
# What was measured:
# Settings in all cases: concentration: 10 µM; 24 h
# HCC1569 [1] = test: cell number relative to DMSO (% of DMSO); higher = more cells (less growth inhibition / toxicity)
# How it was run: (§1)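 Cell number or H1.0 nuclear intensity appears as percent of the plate control, based on the median of replicates. Measurements came from HCC1569 and TDF cells exposed in triplicate to compounds at 10 µM for 24 h at 37 °C, then imaged in six fields per well at ×10. Positional effects were smoothed out of HCC1569 values.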
# TDF [2] = test: as above
# How it was run: as §1
# TDF [3] = test: H1.0 immunofluorescence intensity relative to DMSO (% of DMSO); higher = stronger H1.0 induction, active = 120 or more
# How it was run: as §1
# HCC1569 [4] = test: H1.0 immunofluorescence intensity relative to DMSO (% of DMSO); higher = stronger H1.0 induction, active = 140 or more
# How it was run: as §1
# 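Throughout, for H1.0 immunofluorescence intensity relative to DMSO: TDF is a line of transformed human dermal fibroblasts of mesenchymal origin.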
# 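Throughout, for cell number relative to DMSO: TDF denotes transformed human dermal fibroblasts of mesenchymal origin.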
Compound,cell number (HCC1569 [1]),cell number (TDF [2]),H1.0 immunofluorescence intensity (TDF [3]),H1.0 immunofluorescence intensity (HCC1569 [4])
CNC(=O)c1ccccc1Sc1ccc2c(C=Cc3ccccn3)n[nH]c2c1 [Axitinib],67.8,46.4,99.1 (inactive),134 (inactive)
CC(C)C1C2CCC(C2)C1N.Cl (stereo unspecified),99.9,105,93 (inactive),90.8 (inactive)
Cc1ccc(-c2cc(C(F)(F)F)nn2-c2ccc(S(N)(=O)=O)cc2)cc1 [Celecoxib],97.7,103,99.1 (inactive),106 (inactive)
CC(=O)O.CSC(N)=NCCCC(N)C(=O)O [S-Methyl-L-thiocitrulline acetate],99.4,108,92 (inactive),97.5 (inactive)
CCN1CCc2nc(N)oc2CC1.Cl.Cl [B-HT 933 dihydrochloride],99.5,104,97 (inactive),87.2 (inactive)
Cc1cc(CS(=O)(=O)c2ccccc2)cc(OCc2ccc(CN3CCC[C@@H]3CO)cc2)c1 [PF-543 hydrochloride],95.8,90.2,102 (inactive),122 (inactive)
CN1CCc2cccc3c2C1Cc1ccc(O)c(O)c1-3.Cl [(R)-(-)-Apomorphine.HCl],98.4,98.9,89.1 (inactive),103 (inactive)
O=c1[nH]c2ccccc2n1CCCN1CCN(C(c2ccccc2)c2ccccc2)CC1 [Oxatomide],98.3 ± 2.3,105 ± 7.4,90.8 (inactive),101 (inactive)
CCCCCC=CCC=CCC=CCC=CCCCCCC(=O)O [Adrenic acid (22:4 n-6)],99,107,108 (inactive),99.9 (inactive)
